Results filed as inconclusive are left out. Calls of active or inactive are those of the source. Unless noted, calls come from the whole dose curve; as a rule, active = well fitted curve in the direction sought with a large enough effect in the repeat runs; inconclusive = weak or mixed curves; inactive = no such curve, though single readings can be large; an effect the other way counts as inactive or inconclusive.

Assay [1] is described as follows: qHTS assay to identify small molecule antagonists of the thyroid receptor (TR) signaling pathway - cell viability counter screen (AID 743064). Note: nearly all actives have a fitted effect of over 50% in size. In short, it runs like this: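 CellTiter-Fluor readout, 30 min at 37 °C/5% CO2, following 23.5 h incubation of GH3.TRE-Luc cells with test compound and 1 nM T3 (final).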
A short description of assay [2]: qHTS assay to identify small molecule antagonists of the thyroid receptor (TR) signaling pathway (AID 743065). Note: series mostly up to about 70 µM; nearly all actives have a fitted effect of over 55% in size. In short, it runs like this:
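GH3.TRE-Luc rat pituitary cells carrying two TR response elements driving luciferase were plated for 4 h, given compound plus 1 nM T3 (final), and incubated 23.5 h at 37 C. ONE-Glo luminescence measured reporter inhibition; CellTiter-Fluor fluorescence tracked cytotoxicity.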

The subject of assay [3] is thyroid hormone receptor (rat, GH3 cells). In words: qHTS assay to identify small molecule agonists of the thyroid receptor (TR) signaling pathway (AID 743066; calls by dose curve).
In assay [4] the target is Estrogen receptor (Homo sapiens) (UniProt P03372). In words: qHTS assay to identify small molecule antagonists of the estrogen receptor alpha (ER-alpha) signaling pathway (AID 743069; active = well fitted curve in the direction sought with a large enough effect in the signal ratio in the repeat runs, not every such curve was filed as active; the % refers to the signal ratio). In short, it runs like this:
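Estradiol-stimulated ER-alpha-UAS-bla HEK293 cells, 18 hr compound exposure at 37C. LiveBLAzer B/G substrate, 2 hr RT, fluorescence read.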
(In general: qHTS replaces the single test concentration by a dilution series.)

Assay [5] in a line: qHTS assay to identify small molecule antagonists of the estrogen receptor alpha (ER-alpha) signaling pathway - cell viability counter screen (AID 743074; calls by dose curve;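 note: HEK293 cells carrying ER-alpha-UAS-bla reporter stimulated with 17beta-estradiol; nearly all actives have a fitted effect of over 45% in size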).
Assay [6] deals with Estrogen receptor (Homo sapiens) (UniProt P03372). In words: qHTS assay to identify small molecule agonists of the estrogen receptor alpha (ER-alpha) signaling pathway (AID 743075; calls by dose curve;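 note: HEK293 GripTite cells with ER-alpha and UAS-driven beta-lactamase reporter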).
Assay [7] has the same target. In words: qHTS assay to identify small molecule agonists of the estrogen receptor alpha (ER-alpha) signaling pathway using the BG1 cell line (AID 743079). Note: nearly all actives have a fitted effect of over 20% in size.
A short description of assay [8]: qHTS assay to identify small molecule antagonists of the estrogen receptor alpha (ER-alpha) signaling pathway using the BG1 cell line (AID 743080; calls by dose curve;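 note: BG1 cells stimulated with 17beta-estradiol alongside compound; series mostly up to about 70 µM; nearly all actives have a fitted effect of over 25% in size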). In short, it runs like this: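 Seeding, 24 h rest, compound transfer from DMSO, 17beta-estradiol addition, 21.5 h incubation, CellTiter-Fluor (30 min, 37 C), then ONE-Glo (30 min, room temperature): this sequence was run on BG1-Luc-4E2 reporter cells.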

Assay [9] in a line: qHTS assay to identify small molecule antagonists of the estrogen receptor alpha (ER-alpha) signaling pathway using the BG1 cell line - cell viability counter screen (AID 743081).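 Note: compound given together with 17beta-estradiol as the ER stimulus; series mostly up to about 70 µM; nearly all actives have a fitted effect of over 45% in size.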
The nature of assay [10]: qHTS assay to identify aromatase inhibitors - cell viability counter screen (AID 743084).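 Note: cells stimulated with testosterone during compound exposure; nearly all actives have a fitted effect of over 55% in size.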
Assay [11] concerns the target Aryl hydrocarbon receptor (Homo sapiens) (UniProt P35869). In words: qHTS assay to identify small molecule that activate the aryl hydrocarbon receptor (AhR) signaling pathway (AID 743085).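 For activation: HG2L7.5c1 human HepG2 liver cells with stably integrated DRE-driven firefly reporter; series mostly up to about 70 µM.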 Note: nearly all actives have a fitted effect of over 15% in size. Note: potency is the fitted concentration of half-maximal effect. An outline of the steps: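 Stably transfected human liver carcinoma cells (HG2L7.5c1; 20 DRE-firefly luciferase) were incubated 5 h, dosed, and kept 24 h at 37C. Agonism was scored from increased luciferase luminescence.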

A short description of assay [12]: qHTS assay to identify small molecule that activate the aryl hydrocarbon receptor (AhR) signaling pathway - cell viability counter screen (AID 743086).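 Note: HepG2 liver cells carrying the AhR DRE luciferase reporter; series mostly up to about 70 µM; nearly all actives have a fitted effect of over 45% in size.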 In short, it runs like this:
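HepG2-AhR-luc (HG2L7.5c1) cells, 4000/well, were preincubated 5 h at 37C, exposed to compound in qHTS format for 24 hr at 37C, then given CellTiter-Fluor for 30 min; viability was read as fluorescence in the reporter wells.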

For assay [13], the target named is Peroxisome proliferator-activated receptor gamma (Homo sapiens) (UniProt P37231). In words: qHTS assay to identify small molecule agonists of the peroxisome proliferator-activated receptor gamma (PPARg) signaling pathway (AID 743094; active = well fitted activation curve with a large enough effect in the signal ratio in the repeat runs, not every such curve was filed as active; the % refers to the signal ratio). An outline of the steps:
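Quantitative HTS agonist mode: stable HEK293H line with UAS-beta-lactamase reporter under PPARg control, 17 h compound exposure at 37C, fluorescence after 1 h FRET substrate loading at room temperature.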

For assay [14] the target is unchanged. In words: qHTS assay to identify small molecule antagonists of the peroxisome proliferator-activated receptor gamma (PPARg) signaling pathway (AID 743191; calls by dose curve; note: series mostly up to about 63 µM; nearly all actives have a fitted effect of over 30% in size). An outline of the steps:
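GeneBLAzer PPARg UAS-bla HEK293H cells carrying a UAS-driven beta-lactamase reporter were plated at 3000 cells/well, preincubated 5 h at 37C, then given compound for 17 h at 37C; LiveBLAzer B/G FRET substrate was read after 1 h at room temperature.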

A short description of assay [15]: qHTS assay to identify small molecule antagonists of the peroxisome proliferator-activated receptor gamma (PPARg) signaling pathway - cell viability counter screen (AID 743194). Note: nearly all actives have a fitted effect of over 55% in size. In short, it runs like this: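 PPARg-UAS-bla HEK293H cells were plated, rested 5 h at 37 C, then treated with compounds plus rosiglitazone (50 nM final) for 17 h at 37 C; viability was then read by CellTiter-Glo luminescence after 30 min at room temperature.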

A short description of assay [16]: qHTS assay for small molecule agonists of the antioxidant response element (ARE) signaling pathway (AID 743202; active = well fitted activation curve with a large enough effect in the signal ratio in the repeat runs, not every such curve was filed as active; the % refers to the signal ratio). An outline of the steps:
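Compounds delivered in DMSO to ARE-bla HepG2 cells (2,000 cells/well, pre-incubated 5 h) and left 16 h at 37 C. LiveBLAzer B/G FRET substrate then added for 2 h at RT before fluorescence reading.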

Assay [17] can be described thus: qHTS assay for small molecule agonists of the antioxidant response element (ARE) signaling pathway - cell viability counter screen (AID 743203; calls by dose curve; note: nearly all actives have a fitted effect of over 55% in size). An outline of the steps:
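Seeded at 2,000 cells/well, ARE-bla HepG2 cells were incubated 5 hrs before compound addition. After 16 hrs of treatment at 37C with 5% CO2, CellTiter-Glo reagent was added and luminescence read 30 min later.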

Assay [18] is described as follows: qHTS assay for small molecule activators of the heat shock response signaling pathway - cell viability counter screen (AID 743209). Note: nearly all actives have a fitted effect of over 50% in size. An outline of the steps:
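First, HSE-bla HeLa cells were seeded at 1500 cells/well and kept overnight at 37 C. Next, compounds were pinned in and incubated 5 h. After the FRET substrate step, CellTiter-Glo was added and luminescence read 30 min later.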

The target in a further assay is Aromatase (Homo sapiens) (UniProt P11511). In words: qHTS assay to identify aromatase inhibitors (AID 743083).
Assay [19] in a line: qHTS assay for small molecule activators of the heat shock response signaling pathway (AID 743210; active = well fitted activation curve with a large enough effect in the signal ratio in the repeat runs, with a control signal flat, not every such curve was filed as active; the % refers to the signal ratio;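 note: HeLa cells with beta-lactamase reporter driven by heat shock elements; series mostly up to about 63 µM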). In short, it runs like this: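 Reporter gene assay: HeLa cells stably bearing an HSE-bla construct, compound treatment 5 h at 37 C, LiveBLAzer substrate 2.5 h at RT, fluorescence intensity.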

Aromatase (Homo sapiens), sequence (P11511 whole entry, looked up): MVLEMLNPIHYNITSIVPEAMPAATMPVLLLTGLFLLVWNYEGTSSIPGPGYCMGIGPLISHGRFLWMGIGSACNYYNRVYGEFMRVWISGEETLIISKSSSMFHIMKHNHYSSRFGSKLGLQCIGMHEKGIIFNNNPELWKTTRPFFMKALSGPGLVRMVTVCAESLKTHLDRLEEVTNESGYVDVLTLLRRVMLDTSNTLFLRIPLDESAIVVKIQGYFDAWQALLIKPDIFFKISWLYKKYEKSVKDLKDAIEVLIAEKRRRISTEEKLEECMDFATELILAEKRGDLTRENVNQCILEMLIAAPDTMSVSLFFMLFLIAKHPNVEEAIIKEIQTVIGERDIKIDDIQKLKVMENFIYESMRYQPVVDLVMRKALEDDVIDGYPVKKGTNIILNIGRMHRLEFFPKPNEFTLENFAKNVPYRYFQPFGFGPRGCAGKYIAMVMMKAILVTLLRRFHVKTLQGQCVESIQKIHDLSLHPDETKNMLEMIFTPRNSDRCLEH
Aryl hydrocarbon receptor (Homo sapiens), sequence (P35869 whole entry, looked up): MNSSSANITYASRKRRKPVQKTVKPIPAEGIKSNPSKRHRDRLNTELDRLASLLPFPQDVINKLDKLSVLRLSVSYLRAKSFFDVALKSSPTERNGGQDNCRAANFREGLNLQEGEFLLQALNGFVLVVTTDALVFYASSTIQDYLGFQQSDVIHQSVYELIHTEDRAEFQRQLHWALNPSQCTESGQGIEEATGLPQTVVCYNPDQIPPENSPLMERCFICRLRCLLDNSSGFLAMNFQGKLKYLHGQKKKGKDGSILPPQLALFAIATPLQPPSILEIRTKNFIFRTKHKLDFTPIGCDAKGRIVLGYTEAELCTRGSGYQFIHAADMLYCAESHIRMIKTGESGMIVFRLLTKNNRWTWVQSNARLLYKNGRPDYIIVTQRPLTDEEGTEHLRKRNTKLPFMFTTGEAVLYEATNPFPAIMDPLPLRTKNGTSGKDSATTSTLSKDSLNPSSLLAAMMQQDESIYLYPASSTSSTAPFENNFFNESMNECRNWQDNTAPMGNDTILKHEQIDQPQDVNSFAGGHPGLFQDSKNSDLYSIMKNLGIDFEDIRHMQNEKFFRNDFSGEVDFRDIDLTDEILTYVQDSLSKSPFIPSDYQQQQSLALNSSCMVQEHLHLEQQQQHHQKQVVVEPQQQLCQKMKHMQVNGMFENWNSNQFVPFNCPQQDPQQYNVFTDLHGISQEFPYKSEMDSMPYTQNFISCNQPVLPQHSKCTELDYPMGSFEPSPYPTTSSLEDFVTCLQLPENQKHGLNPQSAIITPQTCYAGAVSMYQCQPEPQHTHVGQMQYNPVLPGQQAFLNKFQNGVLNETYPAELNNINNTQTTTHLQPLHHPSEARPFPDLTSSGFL
Peroxisome proliferator-activated receptor gamma (Homo sapiens), sequence (P37231 whole entry, looked up): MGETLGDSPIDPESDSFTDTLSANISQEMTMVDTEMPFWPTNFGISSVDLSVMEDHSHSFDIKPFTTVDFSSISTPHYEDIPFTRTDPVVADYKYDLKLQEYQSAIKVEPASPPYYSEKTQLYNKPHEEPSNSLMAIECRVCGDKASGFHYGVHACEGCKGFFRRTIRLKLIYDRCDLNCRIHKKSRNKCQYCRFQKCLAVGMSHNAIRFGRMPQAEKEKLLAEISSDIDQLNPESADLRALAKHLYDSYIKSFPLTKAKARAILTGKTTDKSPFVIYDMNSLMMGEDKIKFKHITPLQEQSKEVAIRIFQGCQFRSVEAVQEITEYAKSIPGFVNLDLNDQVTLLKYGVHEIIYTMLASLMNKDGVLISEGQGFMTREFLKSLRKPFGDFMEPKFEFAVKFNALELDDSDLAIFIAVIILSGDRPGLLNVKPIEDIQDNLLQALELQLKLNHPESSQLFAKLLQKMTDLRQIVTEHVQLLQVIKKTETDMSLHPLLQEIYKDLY
Estrogen receptor (Homo sapiens), sequence (P03372 whole entry, looked up): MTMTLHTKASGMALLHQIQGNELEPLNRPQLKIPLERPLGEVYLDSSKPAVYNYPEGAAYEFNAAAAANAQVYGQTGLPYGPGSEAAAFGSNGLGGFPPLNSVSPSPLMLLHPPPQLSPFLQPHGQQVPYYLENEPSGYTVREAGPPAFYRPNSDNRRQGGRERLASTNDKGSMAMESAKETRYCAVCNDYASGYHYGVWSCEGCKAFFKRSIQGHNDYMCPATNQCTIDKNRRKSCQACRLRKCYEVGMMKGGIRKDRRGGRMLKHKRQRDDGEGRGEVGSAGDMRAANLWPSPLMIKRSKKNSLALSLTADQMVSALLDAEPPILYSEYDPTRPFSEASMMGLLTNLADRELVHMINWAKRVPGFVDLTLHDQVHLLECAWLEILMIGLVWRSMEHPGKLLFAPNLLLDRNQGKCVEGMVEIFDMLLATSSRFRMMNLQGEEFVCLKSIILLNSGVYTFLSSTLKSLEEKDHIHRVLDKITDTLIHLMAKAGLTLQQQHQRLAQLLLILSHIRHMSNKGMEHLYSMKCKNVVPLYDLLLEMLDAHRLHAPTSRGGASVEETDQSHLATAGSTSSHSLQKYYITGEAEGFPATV

For the molecule `O=C(NCCc1c[nH]c2ccccc12)c1cccnc1`, the Potency entry in assay [1], in [2], in assay [7], in assay [8], in assay [10] and in assay [12] was “inactive” throughout. The Potency result in assay [14] and in [16] was “inactive” throughout. The result in assay [3], in assay [4], in assay [5], in assay [6], in assay [9] and in assay [13] was inactive. The molecule was called inactive in [15], in assay [17] and in [18]. The Potency in assay [11] was 13.3 µM (active).

Take `Nc1ccc(S(=O)(=O)Nc2ccc(Cl)nn2)cc1`: the Potency result (in assay [1]; in [2]; in assay [7]; in [8]; with Aromatase (Homo sapiens); in assay [10]) was “inactive” throughout. The Potency entry in assay [12] and in assay [14] was “inactive” each time. In addition, the molecule was called inactive in assay [3], in [4], in [5], in assay [6], in assay [9] and in [13]. Also, the molecule was called inactive in [15], in assay [17], in assay [18] and in [19].

For the molecule `CN(C)C(=O)CNC(=O)Cc1ccccc1`, the Potency result (in assay [1]; in [2]; in assay [7]; in assay [8]; with Aromatase (Homo sapiens); in assay [10]) was “inactive” throughout. Moreover, the Potency entry in [11], in [14] and in assay [16] was “inactive” throughout. Moreover, the result in assay [3], in [4], in assay [5], in [6], in [13] and in [15] was inactive. The molecule was called inactive in assay [17], in assay [18] and in assay [19].

Turning to `NC(CO)C(=O)NNCc1ccc(O)c(O)c1O` (configuration not stated), the Potency entry (in [1]; in assay [2]; in [7]; in assay [8]; with Aromatase (Homo sapiens); in assay [10]) was “inactive” in each case. Also, the Potency result in assay [14] was “inactive”. Also, the outcome in [3], in assay [4], in assay [5], in [6], in assay [9] and in [13] was inactive. Besides, the molecule was classed as inactive in assay [15], in assay [17], in [18] and in assay [19].

As for `CC(C)c1ccc2cc(C(C)C)ccc2c1`, the Potency entry (in assay [1]; in [2]; in [7]; with Aromatase (Homo sapiens); in [10]; in [12]) was “inactive” throughout. Also, the Potency entry in assay [16] is “inactive”. Further, the outcome in assay [3], in assay [4], in [5], in [6], in assay [9] and in assay [13] was inactive. Also, the molecule was classed as inactive in assay [15], in assay [17] and in [18].

For the molecule `Nc1ncnc(Nc2ccccc2)n1`, the Potency entry (in assay [1]; in [2]; with Aromatase (Homo sapiens); in assay [10]; in assay [11]; in [12]) was “inactive” throughout. The Potency result in assay [14] is “inactive”. In addition, the call in assay [3], in assay [4], in assay [5], in [6], in assay [9] and in assay [13] was inactive. Further, the molecule was classed as inactive in assay [15], in assay [17], in [18] and in [19].

For the molecule `CC1(C)S[C@@H]2[C@H](N=CN3CCCCCC3)C(=O)N2[C@H]1C(=O)O`, the Potency result (in assay [1]; in [2]; in assay [7]; in assay [8]; with Aromatase (Homo sapiens); in assay [10]) was “inactive” throughout. Also, the Potency entry in [11], in assay [14] and in [16] was “inactive” in each case. In addition, the molecule was called inactive in [3], in assay [4], in [5], in assay [6], in assay [9] and in assay [13]. Also, the call in assay [15], in assay [18] and in [19] was inactive.
